According to PubChem BioAssay AID1159580 (chemical genetic matrix, 2015):
Several values for one entry are separate records, joined by “and”; a condition that tells them apart may be missing. Equal entries are not always repeated. Out of some 5,500 compounds screened, about 2,000 (36%) were called active. Inconclusive results (about 18%) are left out. Some of the results follow. Values without a mark were called inactive. Rule as the data show it: active = normalized growth mostly below about 0.91 (no sharp cut-off); inconclusive = no clear call, values can overlap the other calls; inactive = mostly above about 0.92.

Experiment: chemical genetic growth profiling, strain panel (AID 1159580);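 also: tested at 20 µM; growth read once vehicle control cultures reached saturation at 30 °C; 1 = growth at the plate median or of vehicle wells; lower values mean less growth of the strain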
Settings: S. cerevisiae deletion strains, growth OD

C[C@H](CCC(=O)O)[C@H]1CCC2C3C(=O)CC4CC(=O)CC[C@]4(C)C3CC(=O)[C@@]21C (some centres not stated)
normalized growth (locus YAL021C, strain ccr4, hits give low values): 0.908 | normalized growth (locus YAL026C, strain drs2, hits give low values): 0.99 | normalized growth (locus YAL030W, strain snc1, hits give low values): 0.963 | normalized growth (locus YBL061C, strain skt5, hits give low values): 0.99 | normalized growth (locus YBR009C, strain hhf1, hits give low values): 0.992 | normalized growth (locus YBR021W, strain FUR4, hits give low values): 1.01 | normalized growth (locus YBR023C, strain chs3, hits give low values): 0.987 | normalized growth (locus YBR171W, strain sec66, hits give low values): 0.956 | normalized growth (locus YBR229C, strain ROT2, hits give low values): 1.01 | normalized growth (locus YBR231C, strain swc5, hits give low values): 0.967 | normalized growth (locus YBR279W, strain paf1, hits give low values): 0.994 | normalized growth (locus YCL011C, strain gbp2, hits give low values): 0.991 | normalized growth (locus YCL016C, strain dcc1, hits give low values): 1.02 | normalized growth (locus YCL029C, strain bik1, hits give low values): 1.01 | normalized growth (locus YCL061C, strain MRC1, hits give low values): 0.972 | normalized growth (locus YCL069W, strain vba3, hits give low values): 0.978 | normalized growth (locus YCR088W, strain abp1, hits give low values): 0.987 | normalized growth (locus YDL005C, strain med2, hits give low values): 0.952 | normalized growth (locus YDL035C, strain GPR1, hits give low values): 1.02 | normalized growth (locus YDL040C, strain nat1, hits give low values): 0.976 | normalized growth (locus YDL074C, strain BRE1, hits give low values): 1 | normalized growth (locus YDL101C, strain DUN1, hits give low values): 1.01 | normalized growth (locus YDL134C, strain PPH21, hits give low values): 1.02 | normalized growth (locus YDL185W, strain tfp1, hits give low values): 1.01 | normalized growth (locus YDL192W, strain arf1, hits give low values): 1 | normalized growth (locus YDR001C, strain nth1, hits give low values): 0.969 | normalized growth (locus YDR069C, strain doa4, hits give low values): 0.951 | normalized growth (locus YDR101C, strain arx1, hits give low values): 1.02 | normalized growth (locus YDR137W, strain rgp1, hits give low values): 0.999 | normalized growth (locus YDR159W, strain sac3, hits give low values): 0.937 | normalized growth (locus YDR162C, strain NBP2, hits give low values): 1.02 | normalized growth (locus YDR195W, strain ref2): 0.937 | normalized growth (locus YDR297W, strain sur2, hits give low values): 0.981 | normalized growth (locus YDR318W, strain mcm21, hits give low values): 1 | normalized growth (locus YDR334W, strain swr1, hits give low values): 0.957 | normalized growth (locus YDR335W, strain msn5, hits give low values): 0.978 | normalized growth (locus YDR388W, hits give low values): 1 | normalized growth (locus YDR392W, strain spt3, hits give low values): 1.06 | normalized growth (locus YDR502C, strain sam2, hits give low values): 0.998 | normalized growth (locus YEL003W, strain gim4, hits give low values): 0.979 | normalized growth (locus YEL037C, strain rad23, hits give low values): 0.983 | normalized growth (locus YEL061C, strain CIN8 (second series), hits give low values): 0.962 | normalized growth (locus YEL061C, strain CIN8, hits give low values): 1.01 | normalized growth (locus YER015W, strain faa2, hits give low values): 0.991 | normalized growth (locus YER016W, strain bim1, hits give low values): 1.04 | normalized growth (locus YER110C, hits give low values): 1.01 | normalized growth (locus YER111C, strain swi4, hits give low values): 0.974 | normalized growth (locus YER155C, strain BEM2 (second series), hits give low values): 0.961 | normalized growth (locus YER155C, strain BEM2, hits give low values): 1 | normalized growth (locus YER167W, strain BCK2, hits give low values): 1.01 | normalized growth (locus YFR010W, strain ubp6, hits give low values): 0.965 | normalized growth (locus YGL078C, strain dbp3, hits give low values): 1.01 | normalized growth (locus YGL086W, strain mad1, hits give low values): 1.01 | normalized growth (locus YGL167C, strain pmr1, hits give low values): 0.947 | normalized growth (locus YGL173C, strain kem1, hits give low values): 0.962 | normalized growth (locus YGL227W, strain vid30, hits give low values): 0.97 | normalized growth (locus YGL240W, strain doc1, hits give low values): 0.948 | normalized growth (locus YGL248W, strain PDE1, hits give low values): 1 | normalized growth (locus YGL253W, strain hxk2, hits give low values): 1 | normalized growth (locus YGR135W, strain pre9, hits give low values): 0.994 | normalized growth (locus YGR252W, strain gcn5, hits give low values): 0.972 | normalized growth (locus YHR013C, strain ard1, hits give low values): 1 | normalized growth (locus YHR027C, strain rpn1, hits give low values): 0.988 | normalized growth (locus YHR030C, strain SLT2, hits give low values): 1.01 and 1.03 | normalized growth (locus YHR079C, strain IRE1 (second series), hits give low values): 0.997 | normalized growth (locus YHR079C, strain IRE1, hits give low values): 1 | normalized growth (locus YHR094C, strain hxt1, hits give low values): 1.01 | normalized growth (locus YHR129C, strain ARP1, hits give low values): 1.01 | normalized growth (locus YHR142W, strain chs7, hits give low values): 0.957 | normalized growth (locus YHR200W, strain rpn10, hits give low values): 1 | normalized growth (locus YIL066C, strain RNR3, hits give low values): 1.02 | normalized growth (locus YIL073C, strain SPO22, hits give low values): 1.01 | normalized growth (locus YIL125W, strain kgd1, hits give low values): 1.01 | normalized growth (locus YIR030C, strain dcg1, hits give low values): 1.01 | normalized growth (locus YJL092W, strain hpr5, hits give low values): 0.971 | normalized growth (locus YJL095W, strain BCK1 (second series), hits give low values): 0.969 | normalized growth (locus YJL095W, strain BCK1, hits give low values): 1 and 1.02 | normalized growth (locus YJL115W, strain asf1, hits give low values): 0.978 | normalized growth (locus YJL129C, strain trk1, hits give low values): 0.962 | normalized growth (locus YJL134W, strain LCB3, hits give low values): 1.01 | normalized growth (locus YJL154C, strain vps35, hits give low values): 0.958 | normalized growth (locus YJL164C, strain tpk1, hits give low values): 1.01 | normalized growth (locus YJL166W, strain qcr8, hits give low values): 0.916 | normalized growth (locus YJL168C, strain set2, hits give low values): 1 | normalized growth (locus YJL187C, strain SWE1 (second series), hits give low values): 1.01 | normalized growth (locus YJR043C, strain POL32, hits give low values): 1.01 | normalized growth (locus YJR066W, strain TOR1, hits give low values): 0.971 | normalized growth (locus YJR075W, strain HOC1, hits give low values): 1.02 | normalized growth (locus YKL009W, strain mrt4, hits give low values): 0.992 | normalized growth (locus YKL068W, hits give low values): 1.01 | normalized growth (locus YKL085W, strain MDH1 (second series), hits give low values): 1.02 | normalized growth (locus YKL085W, strain MDH1, hits give low values): 1.02 | normalized growth (locus YKL160W, strain elf1, hits give low values): 0.985 | normalized growth (locus YKR001C, strain vps1, hits give low values): 1.01 | normalized growth (locus YKR026C, strain gcn3, hits give low values): 0.972 | normalized growth (locus YLL001W, strain dnm1, hits give low values): 0.923 | normalized growth (locus YLL026W, hits give low values): 0.987 | normalized growth (locus YLL041C, strain sdh2, hits give low values): 0.978 | normalized growth (locus YLR027C, strain aat2, hits give low values): 0.993 | normalized growth (locus YLR039C, strain RIC1, hits give low values): 0.955 | normalized growth (locus YLR058C, strain SHM2, hits give low values): 1.01 | normalized growth (locus YLR102C, strain apc9, hits give low values): 0.999 | normalized growth (locus YLR113W, strain HOG1, hits give low values): 1.03 | normalized growth (locus YLR221C, strain rsa3, hits give low values): 1.04 | normalized growth (locus YLR258W, strain gsy2, hits give low values): 0.982 | normalized growth (locus YLR262C, strain YPT6 (second series), hits give low values): 0.926 | normalized growth (locus YLR262C, strain YPT6, hits give low values): 1.05 | normalized growth (locus YLR268W, strain sec22, hits give low values): 1 | normalized growth (locus YLR320W, strain mms22, hits give low values): 1 | normalized growth (locus YLR330W, strain CHS5, hits give low values): 1.01 | normalized growth (locus YLR342W, strain FKS1 (second series), hits give low values): 1 | normalized growth (locus YLR342W, strain FKS1, hits give low values): 0.972 | normalized growth (locus YLR357W, strain rsc2, hits give low values): 0.917 | normalized growth (locus YLR370C, strain arc18, hits give low values): 0.987 | normalized growth (locus YLR371W, strain rom2, hits give low values): 1 | normalized growth (locus YLR384C, strain iki3, hits give low values): 0.976 | normalized growth (locus YLR418C, strain cdc73, hits give low values): 0.981 | normalized growth (locus YML016C, strain PPZ1, hits give low values): 1.01 | normalized growth (locus YML032C, strain rad52, hits give low values): 0.994 | normalized growth (locus YML120C, strain ndi1, hits give low values): 0.967 | normalized growth (locus YML124C, strain tub3, hits give low values): 0.995 | normalized growth (locus YMR058W, strain fet3, hits give low values): 0.976 | normalized growth (locus YMR078C, strain ctf18, hits give low values): 1.01 | normalized growth (locus YMR125W, strain sto1, hits give low values): 0.93 | normalized growth (locus YMR129W, hits give low values): 0.993 | normalized growth (locus YMR205C, strain PFK2, hits give low values): 0.953 | normalized growth (locus YMR223W, strain ubp8, hits give low values): 1 | normalized growth (locus YMR231W, strain pep5, hits give low values): 0.906 (active) | normalized growth (locus YMR307W, strain GAS1, hits give low values): 1.05 | normalized growth (locus YNL067W, strain RPL9B, hits give low values): 1.01 | normalized growth (locus YNL071W, strain lat1, hits give low values): 0.975 | normalized growth (locus YNL153C, strain GIM3, hits give low values): 0.996 | normalized growth (locus YNL183C, strain NPR1, hits give low values): 0.982 | normalized growth (locus YNL209W, strain ssb2, hits give low values): 0.99 | normalized growth (locus YNL233W, strain BNI4, hits give low values): 1.01 | normalized growth (locus YNL248C, strain rpa49, hits give low values): 1 | normalized growth (locus YNL250W, strain rad50, hits give low values): 0.995 | normalized growth (locus YNL271C, strain bni1, hits give low values): 0.996 | normalized growth (locus YNL298W, strain CLA4, hits give low values): 1 | normalized growth (locus YNL307C, strain MCK1, hits give low values): 1 | normalized growth (locus YNL322C, strain KRE1 (second series), hits give low values): 0.975 | normalized growth (locus YNL322C, strain KRE1, hits give low values): 1.02 | normalized growth (locus YNR049C, strain mso1, hits give low values): 0.983 | normalized growth (locus YNR052C, strain pop2, hits give low values): 1 | normalized growth (locus YOL012C, strain htz1): 1.17 | normalized growth (locus YOL147C, strain pex11, hits give low values): 1.01 | normalized growth (locus YOR001W, strain rrp6, hits give low values): 0.965 | normalized growth (locus YOR061W, strain CKA2, hits give low values): 1.01 | normalized growth (locus YOR069W, strain VPS5, hits give low values): 1.01 | normalized growth (locus YOR070C, strain gyp1, hits give low values): 0.995 | normalized growth (locus YOR080W, strain dia2, hits give low values): 0.947 | normalized growth (locus YOR083W, strain WHI5, hits give low values): 0.964 | normalized growth (locus YOR106W, strain vam3, hits give low values): 0.924 | normalized growth (locus YOR136W, strain idh2, hits give low values): 1 | normalized growth (locus YOR144C, strain elg1, hits give low values): 1.01 | normalized growth (locus YOR184W, strain ser1, hits give low values): 0.999 | normalized growth (locus YOR231W, strain MKK1, hits give low values): 1.03 | normalized growth (locus YOR265W, strain rbl2, hits give low values): 0.971 | normalized growth (locus YOR270C, strain vph1, hits give low values): 0.988 | normalized growth (locus YOR290C, strain snf2, hits give low values): 1.02 | normalized growth (locus YOR316C, strain cot1, hits give low values): 1.01 | normalized growth (locus YPL051W, strain arl3, hits give low values): 1.02 | normalized growth (locus YPL055C, strain LGE1, hits give low values): 1.02 | normalized growth (locus YPL078C, strain atp4, hits give low values): 0.929 | normalized growth (locus YPL106C, strain sse1, hits give low values): 0.94 | normalized growth (locus YPL240C, strain hsp82, hits give low values): 0.989 | normalized growth (locus YPL256C, strain CLN2, hits give low values): 1.04 | normalized growth (locus YPR119W, strain clb2, hits give low values): 1.01 | normalized growth (locus YPR141C, strain kar3, hits give low values): 1.01 | normalized growth (locus YPR163C, strain tif3, hits give low values): 1 | normalized growth (locus YPR167C, strain met16, hits give low values): 1 | normalized growth (strain wtn01, hits give low values): 0.988
